Only some compounds are listed: those with a hit (about 2.4% of all), similar ones and a draw of the others.
CHO-K1 Ca antag: nonselective inhibitor or artifact in parental CHO-K1 cells; ATP-induced calcium, Fluo-8 fluorescence; inhibition, % at 3 µM; 360,000 compounds, 0.6% hits;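 active = inhibition above a per-plate cutoff, the plate's mean sample inhibition plus 3 SD, cut at about 24% in these data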
CHO-K1 Ca PAM: counter-screen for M1 PAMs: effect in parental CHO-K1 cells | activation, % at 3 µM | AID 602247 | 360,000 compounds, 0.02% hits | ATP EC20, Fluo-8 calcium fluorescence; 0% at ATP EC20, 100% at ATP max;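 active = activation above the run cutoff, the mean activation of all test compounds plus 3 SD, cut at about 40% in these data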;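 note: peak over basal fluorescence ratio in a 140 s read after ATP addition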
M1 ag: activates human CHRM1 receptor; CHO-K1 hM1, Fluo-8 calcium fluorescence, agonist mode; 0% DMSO, 100% acetylcholine EC100; activation, % at 3 µM; 360,000 compounds, 0.33% hits;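 active = activation above the run's mean compound activation plus 3 SD, cut at about 16% in these data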;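 note: peak over basal fluorescence ratio within a 140 s kinetic read after compound addition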
Target sequence (P11229 whole entry, looked up): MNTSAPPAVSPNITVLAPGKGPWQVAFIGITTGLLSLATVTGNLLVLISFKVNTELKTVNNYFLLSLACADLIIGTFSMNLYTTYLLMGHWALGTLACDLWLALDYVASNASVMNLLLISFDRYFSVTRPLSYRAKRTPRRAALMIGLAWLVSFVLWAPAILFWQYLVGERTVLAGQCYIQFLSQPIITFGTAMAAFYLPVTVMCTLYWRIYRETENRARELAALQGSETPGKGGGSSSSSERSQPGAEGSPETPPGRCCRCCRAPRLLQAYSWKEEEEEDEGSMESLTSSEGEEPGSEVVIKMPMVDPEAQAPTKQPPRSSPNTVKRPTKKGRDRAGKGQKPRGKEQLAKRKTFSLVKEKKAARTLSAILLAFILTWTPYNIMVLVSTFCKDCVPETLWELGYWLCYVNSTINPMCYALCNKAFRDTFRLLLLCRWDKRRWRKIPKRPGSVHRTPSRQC
CHO-K1 Ca ag: nonselective activator or artifact in parental CHO-K1 cells; Fluo-8 calcium fluorescence; scaled to maximal ATP response, vehicle zero; activation, % at 3 µM; 360,000 compounds, 0.48% hits; in the data active = activation above about 15%;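 note: untransfected CHO-K1 host cells lacking M1 receptor as counterscreen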
M1 antag: blocks human M1 muscarinic receptor | 360,000 compounds, 1.3% hits | inhibition, % at 3 µM | CHO-K1 hM1, Fluo-8 calcium fluorescence, ACh EC80 antagonist | AID 588852 | P11229;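 active = percent inhibition above its own plate's cutoff, namely the mean of that plate's compound wells plus 3 SD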;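 note: peak over basal fluorescence ratio during 140 s after agonist addition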
CHRM1 PAM: human CHRM1 positive allosteric modulation | CHO-K1 hM1, Fluo-8 calcium fluorescence, ACh EC20; 0% = ACh EC20, 100% = maximal ACh | activation, % at 3 µM | 360,000 compounds, 0.088% hits | AID 588819; in the data active = activation above about 19%, passing the limit was not always enough
Large screens that a line does not name were inactive.

CC1=C/C(=N\OC(=O)/C=C/c2ccccc2)C(C)=CC1=O	CHO-K1 Ca antag 28
CN(c1ccccc1)S(=O)(=O)c1ccc(Cl)c(C(=O)Nc2ccncc2)c1	CHO-K1 Ca ag 16
CCOc1ccc(-n2c(-c3ccccc3)c[n+]3c2CCC3)cc1	M1 antag 38
CC[C@H](C)Cc1cn([C@@H](CCCN=C(NC(=O)OC(C)(C)C)NC(=O)OC(C)(C)C)C(=O)NCCCCCCCCCCC(=O)N2CCN(C(=O)OC(C)(C)C)CC2)nn1	none
CSC1=NSC2=NC(=O)/C(=C/c3coc4ccc(O)cc4c3=O)C(=N)N12	CHO-K1 Ca antag 35, M1 ag 42, CHO-K1 Ca ag 27, M1 antag 34
COCCNC(=O)C1Cc2c(ccc3ccccc23)O1 (stereo unspecified)	none
O=C(COC(=O)C1=COCCO1)Nc1ncc(Cl)cc1Cl	none
O=C(N/C(=C/c1ccco1)C(=O)N1CCCCCC1)c1ccccc1	none
Nc1nc(CN2CCC(Cc3ccccc3)CC2)nc(Nc2ccccc2)n1	M1 antag 31
COc1ccccc1C(=O)NCC(=O)N1CCN(C/C=C/c2ccccc2)CC1	M1 ag 22
Cc1noc(C)c1S(=O)(=O)Nc1ccc(C(=O)N2CCN(c3ccc(Cl)cc3)CC2)cc1	M1 antag 18
COc1ccc(C(=O)Nc2cccc(S(=O)(=O)N3CCCC3)c2)cc1S(=O)(=O)N1CCOCC1	M1 antag 43
COc1ccc(-c2cc(C(=O)N3CCN(c4ccccc4F)CC3)c3ccccc3n2)c(OC)c1	M1 antag 29
Nc1ccccc1NC(=O)c1ccccc1N	none
Cc1cc(=O)[nH]c(SCC(=O)N2CCN(C(c3ccccc3)c3ccccc3)CC2)n1	M1 antag 52
CC(C)[C@H](NC(=O)c1cccc(S(=O)(=O)N2CCOCC2)c1)C(=O)OCC(=O)Nc1cccc(Br)c1	M1 ag 19
O=C(Nc1ccc(N2CCOCC2)cc1)c1cccc(S(=O)(=O)N2CCCC2)c1	M1 antag 34
O=C1NC[C@H](c2ccccc2)OC(=O)[C@H](Cc2ccc(F)cc2)C/C=C\C[C@H]1CC(=O)N(CCO)Cc1ccccc1	M1 antag 42
COC(=O)c1sccc1NC(=S)N1CCCCC1	none
CCOC(=O)C1=CCN(S(=O)(=O)c2ccccc2C)C1c1ccccc1 (stereo unspecified)	CHO-K1 Ca antag 26
CCCC(=O)NC(=S)N1CCN(c2ccc([N+](=O)[O-])cc2)CC1	CHO-K1 Ca antag 25
COC(=O)c1ccc(CN2CCN(C3CCCCC3)C(CCO)C2)cc1 (stereo unspecified)	M1 antag 60
CCOc1cc(OCC)cc(C(=O)N2CCC[C@@H]2C(=O)N2CCC[C@@H]2C(=O)NCc2ccccc2Cl)c1	CHO-K1 Ca ag 17 (no result: M1 ag, M1 antag, CHRM1 PAM)
COc1ccc(-c2cc(C(F)(F)F)nc(SCC(=O)Nc3cc(C)on3)n2)cc1OC	CHO-K1 Ca antag 25
Cc1ccc(OCC(=O)Nc2cc(S(=O)(=O)N3CCCCC3)ccc2N2CCN(C)CC2)c(C)c1	none
O=C1NC(Cc2ccc(O)cc2)c2nc3ccc(F)cc3c(=O)n2-c2cc3ccccc3cc21 (stereo unspecified)	M1 antag 23
Cc1cc(N2CCCCC2)nc2ccccc12	none
Cc1cc2ccccc2n1CCNCc1c(C(=O)N2CCOCC2)nc2ccccn12	CHO-K1 Ca antag 24
O=C1NC(Cc2ccccc2)c2nc3cc(F)c(F)cc3c(=O)n2-c2cc3ccccc3cc21 (stereo unspecified)	none
CCN(CC)c1ccc(C(=C2C=CC(=[N+](CC)CC)C=C2)c2ccc(N(CC)CC)cc2)cc1	M1 antag 46
O=C(O)CCC(=O)N1CCc2cc(S(=O)(=O)NC3CCCC3)ccc21	none
Cc1nc2c(OCc3cccc(Cl)c3)cccn2c1N(C)Cc1cccs1	M1 antag 34
CC1(CN2CCCC2)CCC(NC(=O)C(c2ccccc2)c2ccccc2)C(C)(C)O1 (stereo unspecified)	none
CCOC(=O)c1sc(NC(=O)Nc2ccccc2Cl)cc1C	none
O=C(O)CC(c1ccc(Cl)cc1)N1Cc2ccccc2C1=O (stereo unspecified)	none
O=C(NCCSc1ccc(Cl)cc1)c1ccco1	none
COc1ccccc1CCC(=O)N1CCC(n2nccc2NC(=O)C2CCOC2)CC1 (stereo unspecified)	none
O=C(c1ccsc1)N1CCN(C(=O)c2cccs2)CC1	none
Cc1cccc(N2C(=O)C(O)=C(C(=O)c3cccs3)C2c2ccc(C(C)C)cc2)n1 (stereo unspecified)	M1 ag 21.1
Cc1cccc(Nc2nc(-c3c(C)nc4ccccn34)cs2)c1	M1 antag 37
CNc1snc(C)c1C(=O)OCC(=O)c1ccc(Cl)cc1	M1 antag 35
COCCCNC(=O)c1ccc(CS(=O)(=O)c2ccccc2C)o1	none
COc1ccc(OC)c(S(=O)(=O)N2CCC(C(=O)Nc3ccc(C)c(C)c3)CC2)c1	M1 antag 36
CC1CCN(C(=O)CCn2c(=O)oc3ccc(Cl)cc32)CC1	CHRM1 PAM 28
CCc1nc2ccc(C(=O)NCCN3CCCC3)cn2c1N(C)Cc1ccc(OC)cc1	M1 antag 45
CC(C)(C)OC(=O)NCCCCCNC(=O)c1[nH]cnc1C(=O)N[C@@H](CCCCNC(=O)OC(C)(C)C)C(=O)OC(C)(C)C	M1 antag 30
Cc1cccc(OCC(=O)N2CCN(c3nnc(-c4ccccc4)c4ccccc34)CC2)c1	M1 antag 57
CCOC(=O)N(C)c1c(CC)nc2c(OCCC3CCCCC3)cccn12	none
Cc1ccc2cc3cc(C(=O)NCCCN4CCCC4)oc3nc2c1	none
CCN(CC)C1CCN(Cc2c(C(=O)N3CCCCCCC3)nc3ccc(Cl)cn23)C1 (stereo unspecified)	M1 antag 32
CCOc1ccc(NC(=O)c2ccc(CN3CCc4ccccc4C3)cc2)cc1	CHO-K1 Ca antag 27, M1 antag 39
O=C(NCC(c1ccccc1Cl)N1CCCC1)c1ccc(N2CCCC2=O)cc1 (stereo unspecified)	M1 antag 56
CC1=CC(C)(C)N(C(=O)c2ccc(F)cc2)c2cc3c(cc21)OCO3	M1 ag 17.6
CCN(CC(=O)Nc1ccc(Br)c(C)c1)CC(=O)NC(C)C	none
O=C(c1cc(COc2ccc3ncccc3c2)on1)N1CCCC1	none
CC(=O)c1ccc(NC(=O)c2ccc(S(=O)(=O)N3CCCC3)cc2)cc1	none
C=CCSc1nsc(NC(=O)Nc2ccc(F)cc2)n1	CHO-K1 Ca antag 25, M1 antag 31
O=C(c1cccc(Cl)c1)N1CCN(c2ccccn2)CC1	none
O=c1nc(-c2ccccc2)c2cc(Br)ccc2[nH]1	none
Cc1ccc(SCCNC(=S)Nc2cc(C)cc(C)c2)cc1	none
COc1ccccc1OCC(O)Cn1c(=N)n(CCN2CCCCC2)c2ccccc21 (stereo unspecified)	M1 antag 19.1
Cc1cn([C@H]2C[C@H](O)[C@@H](CCC(=O)NCc3cccs3)O2)c(=O)[nH]c1=O	CHO-K1 Ca antag 24

Screens (PubChem)
